The source of these data is PubChem BioAssay AID1347426 (Functional Genomics Laboratory (NCATS/FGL), 2020).

Among all 31,000 sequences or so, about 1,400 (4.5%) were called active. Only a selection was taken, and actives are over-represented in it overall. Values without a mark were called inactive.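 How the source made its calls: active means median seed-adjusted z-score above 1 or below -1; inactive means the rest.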

This assay can be described thus: Novel Modifiers of Survival Motor Neuron (SMN) Protein: Gene Identification via Genome-wide siRNA Screen.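 Further: luminescence tracks full-length SMN protein made from the SMN2 reporter.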 The conditions noted are these: HEK293T SMN2-luciferase reporter, siRNA knockdown, 72 h; actives lie on both sides. The method, boiled down:
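HEK293T cells stably expressing an SMN2 splicing/cDNA-luciferase reporter were reverse-transfected with a druggable-genome siRNA library and read by luminescence at 72 hours; hits defined by MAD score above 1.0 or below -1.0.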
With AUCCUUAUUUGACACGAAATT against HOXC8, the median seed-adjusted z-score was -0.0285.
For the sequence CAGAUGUUAUGGAUAUAAUTT against L2HGDH, the median seed-adjusted z-score is -0.346.
Take GGAAAGUUCUUUAGACUUATT against ZNF529: the median seed-adjusted z-score was -0.243.
The figure for CACUUGCACAGAUACCCUUTT against COLEC12 is -1.04 (active).
The figure for GGAUUUUAUUCUUCACCGUTT against RBMS3 is 0.0976; for GCAUGACCAUAAGAUCCUATT against NUAK2 it is -0.0601; for GAAUGAGGUUGACUUCUAUTT against CASQ2 it is 0.4.
As to GCAUCACCUUCUUUCGGAUTT against UNC13A, the median seed-adjusted z-score is -2.1 (active).
To GAGACAAACUAAUUGAGAATT against PPP1R8 belongs -0.029; to GCACCAAAGUAUACAACGATT against PRKAR2B, -0.777; to GCAUUGACUUGGGUGAAGATT against GPR101, -0.265.
For the sequence GGAUAGCACAUGAUACAGATT against GAN, the median seed-adjusted z-score was -1.07 (active).
To UCAGUUACCUGCAUACCAATT against AEBP1 belongs -0.0536; to GCGGGAGCAUUAUCUCAAATT against ZNF341, 0.356.
The figure for GAUCGCUACUUACAGGAUATT against CYP51A1 is -0.242; for GUAUCAGAAUGAGAGUUCUTT against ACP2 it is -0.00569; for GGCUUCACCUAAAAACGUATT against BRCA2 it is 0.
The figure for CCAUUGAUCUGCACUACUATT against NUP85 is 0.948; for UGUUAAGCUUCAUCAGUAUTT against MRGPRX1 it is -0.188; for CACUAGAUCGCGAUAAUAATT against DDB1 it is 0.231.
Regarding GCCUCUACAGCAGAAGAAATT against LAMB2, the median seed-adjusted z-score is 1.12 (active).
Take AGAUACUCACGGACAUUAUTT against COASY: the median seed-adjusted z-score was 0.
As for ACAGCUCCGUGUUGACUCATT against FOXG1, the median seed-adjusted z-score is 0.749.
The figure for CUGAGAUACUGCAAGCUGATT against IL5RA is -0.357; for GCAUUCGAAUUAUAGAACATT against SLC16A14 it is 0.464.
On to CCACGGUGAUAACAGACAUTT against ALDH8A1, for which the median seed-adjusted z-score is 0.0628.
Consider GAGUUUUUAUGGACUCUCATT against GRIK4, for which the median seed-adjusted z-score is 0.249.
The figure for GACCCGUACUUCAUGAAGATT against SF3A2 is -1.7 (active).
To GCGAGGCUGUUAACCCUUATT against PRKCQ belongs 0.692; to GCAGUUCCAUGGUACACCATT against ASAH1, 0.421; to GGAACACUUUCUCUCUAGATT against NOD2, 0.129.
To CGCUCACACUGGGUUCCAATT against SLC34A1 belongs 0.139.
As for UGCGUUUUCUGAUAACUCATT against PTP4A2, the median seed-adjusted z-score is -1.45 (active).
The figure for GCAGCCCUGAUGUCCAGUATT against EFS is -0.299; for CAAUGACUAUGAAUAAGUATT against SLC9A2 it is -1.02 (active); for GGAGUUUGCGUUUGAGGUATT against PLCD1 it is -0.0473.
Regarding AGAUCGUGGUGCAUCCAUATT against ELA1, the median seed-adjusted z-score is 0.687.
The figure for AGAUGAUCGCUGAGUUCAATT against TNNC2 is -0.773; for GAAAUGCGAGCUGAACAUATT against CMAS it is -0.491.
AGAGACCCAUGGGAACAAATT against SIGMAR1: the median seed-adjusted z-score is -1.4 (active).
As for GCAAUCUUGUUGUACACCATT against ZNF432, the median seed-adjusted z-score was -0.124.
The figure for GGCUAACAUUAGAACACUUTT against MED6 is -2.15 (active).
To GAAUUCACUUCAGAGCAAUTT against LMO4 belongs -0.067.
The figure for GUGGGAAAGUCUAUGGAAATT against KLF9 is 0.767; for GCAGACUCUCGACAUCCGATT against MAFK it is 1.73 (active).
Take GCUCAUUCCUUUUCGAGCATT against PEG3: the median seed-adjusted z-score was 0.5.
In the case of GGCGAGAUCUUUAUACGCATT against ZNF224, the median seed-adjusted z-score was 0.0073.
For the sequence GCUUUAGAAUACAUACCAATT against IFIT2, the median seed-adjusted z-score was -0.0205.
To GGAGCGGUUCAGAUCAAUATT against RAB39 belongs -0.408.
The figure for GCAUGACGACUGAACUGAUTT against MDH1B is -1.13 (active).
To AGAUGUACGAGGAAAAGUATT against WNK4 belongs 0.385; to GUGUGAAGGUAGACCGUGATT against SPATA20, 0.
Take CAAUAUUCCGUACAUAGAATT against MRAS: the median seed-adjusted z-score was 0.032.
To GGAUGUAAGUUGUCCAAUATT against SUZ12 belongs -1.65 (active); to GGAACAGCGCAGUACGUUUTT against PDPK1, 0.0807.
As for AGAAGAUCAUAGGCAGCAATT against KLK8, the median seed-adjusted z-score is 0.736.
Take CAAAGGGCUAAGUUCUAAATT against TBC1D5: the median seed-adjusted z-score was 0.38.
The figure for CGGAAGGUAGUAAACCUUUTT against AMY1A is 0.272.
The figure for GAGCGCCUCUAGAAUGUAATT against HMX1 is 1.3 (active).
Consider CCGGGAAAUUGAUUAUGCATT against SIN3B, for which the median seed-adjusted z-score was 0.509.
To CCAUUCUUCUAGCAACUGATT against DDX47 belongs -0.398; to GGAAUAUGAGGUGACCGUUTT against IL17RA, -1.29 (active).
The figure for GUACUGGAGUGAUGAGUUUTT against PARP12 is -0.287.
To GGGCGAGUAUGACCGAUCATT against CTRL belongs 0.0758.
On to GCAUCUACCGGAUCCUGAUTT against DDX49, for which the median seed-adjusted z-score was 0.0816.
Take AGGCAAAGACGGAACAACATT against TRIM69: the median seed-adjusted z-score was 0.214.
To GGCAGGAGGUUUAAGAAGUTT against PPP3R2 belongs -0.143; to CCAGCUGCCUACAAAGACATT against CLDN14, -0.456; to CCCUCAGACUGUACGCAGATT against PGM5, -0.0543.
The figure for GGAAAACUGCGGCUGCAAATT against AP1S1 is -1.04 (active); for GGAGGAUCGUUUAGACAGATT against TCF12 it is -0.16.
To GAAUUAUGGAUGACGAUAATT against CAPSL belongs -0.168.
Consider GGUGAAUACUUCCGGUACATT against SULT2B1, for which the median seed-adjusted z-score was 0.
The figure for AGAGUGACCUGAUUGAGCATT against CSNK2B is -1.62 (active); for GCCUUUGACCUGUCAGUGUTT against ASMT it is -0.322; for CCAGCUUGCUUGUGUAUAATT against PPP1R14A it is 0.0124.
GUUACGCCCUGAUUCUAAATT against MAT2A: the median seed-adjusted z-score is -1.9 (active).
In the case of CCGUGAACCCAGAACAGUATT against PIP4K2A, the median seed-adjusted z-score was 0.469.
Consider CCAUGAUCCUGAUAGGCAATT against PLAT, for which the median seed-adjusted z-score is 0.246.
To CAACUUCCACUGUUUCCGATT against RRAGC belongs -0.557.
Consider GCUCCCAUCAUGUACGUUUTT against GPR155, for which the median seed-adjusted z-score was 0.0681.
To GAAGGAUUAGAAACCGCAATT against RNF144 belongs 0.0938; to CAGACGUGAUGACAAGAUUTT against S100A7, -0.253; to UCAAUAAACUGCACGAAUATT against HS3ST1, 1.21 (active).
To CCUCAUGACUUCGCAAAUATT against COPB1 belongs -0.839; to GGUUUGUGAAAGCAUAUAATT against FMNL2, 0.293.
Consider GGAAUAACAGUUGUAGGAATT against TMTC3, for which the median seed-adjusted z-score is 0.266.
The figure for GAAUUCACCAUUCAAGUAATT against SCYL3 is 0.665; for CCGGAGAAGUUCAACAGCATT against DGKA it is -1.36 (active).
The figure for UAAUAAUUCUCACUCCUAATT against FZD5 is -0.129; for GCUCUUAUGCGACAGUUUATT against PFTK2 it is -1.16 (active).
To CCAAGUAUCUGGUGGUGAATT against NDUFV1 belongs -0.653; to CCAUCGAGUUCAUCGAUAATT against DUSP8, -0.0326; to GAUCCUAAAUCAUGACUUATT against COX6B1, -0.706.
Consider CAAGGUCAAGUGCGAGAAATT against MAFB, for which the median seed-adjusted z-score was 0.674.
CAGUGGGAACGACAACUUUTT against HNRPA1P4: the median seed-adjusted z-score was -0.906.
As to CUCAGAGUGCAGAACCACATT against TRIM15, the median seed-adjusted z-score is 0.292.
The figure for AGAUCGACGUGAUCAAGCATT against GNAS is -0.531; for CUAUAGCUGUCUCCCAGAATT against PRICKLE2 it is -1.12 (active).
To GCUUCACCAUCGAAUCCAATT against FLT4 belongs -0.861; to UCGUGGUUGUUAAUUUGAATT against CSNK1E, -0.796.
With GAAGGAUGGGUGGACGUAATT against NALCN, the median seed-adjusted z-score was -0.266.
To CUCUGUGAAUGGUGCCGAATT against FAM57A belongs 0.0434; to CCGAUCAAGUGAACAUAGATT against AKAP4, 0.116; to AGACAAUGAUCAUAGACAATT against IDH3B, -0.642.
On to CCAACUAUCAGUGACCGUATT against CYP17A1, for which the median seed-adjusted z-score was -1.39 (active).
Take GGAAGAACUUUCUCGGUAATT against TIMP2: the median seed-adjusted z-score was 0.0444.
Regarding GAUGGACAUUGAUAGCGAUTT against DTX3L, the median seed-adjusted z-score was 0.0785.
